Here are results for 17 molecules from article PMC5540273 (PLoS ONE, 2017).

Holding throughout (details): concentration: 1 μM, replicates: in singlicate; n = 1
In experiment [1] the test system is PAK3.
For experiment [2], the system named is PAK4.
Experiment [3] concerns PAK6.
Experiment [4] has as its system PAK7.
Experiment [5] has as its system T1, PCTK1.
T1 construct: gene CDK16

The subject of experiment [6] is T2, PCTK2.
T2 construct: gene CDK17

Experiment [7] has as its system T3, PCTK3.
T3 construct: gene CDK18

Experiment [8] has as its system PDGFRA.
Experiment [9] has as its system PDGFRB.
In experiment [10] the test system is PDPK1.
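Also: KINOMEscan kinase panel screen.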

Consider `COc1ccc(Nc2nccc(N3CCC(NC(=O)C(C)c4ccc(Cl)cc4)C3)n2)cc1` (stereo not shown) [GSK1379735], for which the “%Inh” value in [1] came to 71%; in [2], 0%; in experiment [3] it was 0%; in experiment [4], 6%; in [5], 0%; in [6] it was 10%. In addition, the “%Inh” value in experiment [7] was found to be 9%; in experiment [8] it was 0%; in [9] it was 34%; in experiment [10], 4%.

Turning to `CNc1cc(-c2ccc3c(N)n[nH]c3c2)nc(N)n1` [GSK2224810], the “%Inh” value worked out at 0% in [1]; 0% in experiment [2]; 0% in experiment [3]; 17% in experiment [4]; 0% in [5]; 16% in [6]. Besides, the “%Inh” value in experiment [7] turned out to be 0%; in experiment [8] it was 0%; in [9], 44%.

With `O=c1cc(N2CCOCC2)nc2n(Cc3ccccc3F)ccn12` [GSK2297428], the “%Inh” value in [1] is given as 24%; in experiment [2], 0%; in experiment [3], 0%; in experiment [4], 9%; in experiment [5], 0%; in experiment [6], 0%. For the same molecule, the “%Inh” value in experiment [7] came out at 0%; in experiment [8], 0%; in experiment [9] it was 8%; in experiment [10], 0%.

In the case of `O=c1cc(N2CCOCC2)nc2n(Cc3cccc(Cl)c3Cl)c3ccccc3n12` [GSK2299009], the “%Inh” value was found to be 42% in experiment [1]; 0% in experiment [2]; 21% in experiment [3]; 12% in experiment [4]; 8% in experiment [5]; 8% in [6]. Also, the “%Inh” value in experiment [7] amounted to 20%; in experiment [8], 0%; in [9], 51%; in experiment [10], 0%.

As to `Cc1c(Cn2c(C)c(C)n3c(=O)cc(N4CCOCC4)nc23)cccc1C(F)(F)F` [GSK2328680], the “%Inh” value is reported as 0% in experiment [1]; 19% in experiment [2]; 0% in experiment [3]; 0% in experiment [4]; 0% in experiment [5]; 0% in experiment [6]. Also, the “%Inh” value in [7] is 31%; in experiment [8], 0%; in [9] it was 16%; in experiment [10], 0%.

`c1ccc(-c2ccnc3[nH]ccc23)cc1` [SB-693578]: the “%Inh” value in experiment [1] is listed as 0%; in [2] it was 0%; in experiment [3] it was 4%; in experiment [4] it was 4%; in experiment [5], 7%; in experiment [6], 0%. For the same molecule, the “%Inh” value in experiment [7] was 24%; in [8], 0%; in experiment [9], 0%; in [10], 0%.

Consider `COc1cccc(NC(=O)Nc2ccc(C)c(-c3ccc(C(=O)Nc4ccncc4)cc3)c2)c1` [GSK1398474], for which the “%Inh” value in experiment [1] came out at 27%; in experiment [2] it was 0%; in experiment [3], 0%; in experiment [4] it was 26%; in experiment [5] it was 0%; in [6] it was 11%. Moreover, the “%Inh” value turned out to be 13% in experiment [7], 48% in experiment [8], 100% in experiment [9] and 27% in experiment [10].

As for `O=C(Nc1n[nH]c2cc(-c3ccsc3)ccc12)C1CC1` [SB-732932], the “%Inh” value in experiment [1] worked out at 0%; in [2], 22%; in experiment [3] it was 7%; in experiment [4] it was 0%; in [5], 13%; in [6], 31%. The “%Inh” value is 8% in experiment [7], 57% in [8], 80% in [9] and 0% in experiment [10].

With `Fc1ccc(-c2nc3n(c2-c2ccncc2)CCS3)cc1` [GI98581], the “%Inh” value was 42% in [1]; 0% in [2]; 0% in experiment [3]; 0% in experiment [4]; 12% in [5]; 0% in experiment [6]. The “%Inh” value in [7] stood at 20%; in experiment [8] it was 0%; in experiment [9], 16%; in experiment [10], 36%.

For the molecule `O=C(Nc1n[nH]c2nc(-c3cccs3)c(Br)cc12)C1CCCC1` [SB-743341], the “%Inh” value in experiment [1] turned out to be 0%; in experiment [2], 0%; in experiment [3] it was 9%; in [4], 0%; in [5], 46%; in [6] it was 54%. Moreover, the “%Inh” value in experiment [7] was 56%; in experiment [8] it was 32%; in experiment [9] it was 74%; in experiment [10] it was 0%.

Take `Cc1ccccc1Cn1ccn2c(=O)cc(N3CCOCC3)nc12` [GSK2269905]: the “%Inh” value in experiment [1] is given as 0%; in experiment [2], 0%; in experiment [3], 0%; in [4], 0%; in experiment [5] it was 1%; in experiment [6] it was 0%. In addition, the “%Inh” value amounted to 0% in [7], 0% in [8], 13% in experiment [9] and 0% in experiment [10].

Take `CCn1c(-c2ccccc2)nc2cnccc21` [SB-733416]: the “%Inh” value in experiment [1] turned out to be 14%; in experiment [2] it was 0%; in [3], 0%; in [4] it was 0%; in experiment [5], 4%; in [6], 0%. Moreover, the “%Inh” value in [7] is reported as 0%; in experiment [8], 0%; in [9], 16%; in [10], 0%.

For `Cc1ccc(-c2nc(Nc3ccncc3)c3ccccc3n2)s1` [GSK189015], the “%Inh” value stood at 6% in [1]; 4% in experiment [2]; 8% in [3]; 0% in [4]; 7% in [5]; 0% in experiment [6]. For the same molecule, the “%Inh” value turned out to be 30% in [7], 0% in [8], 22% in [9] and 26% in experiment [10].

`COc1ccc(CSc2nnc(-c3ccc4nccn4c3)o2)cc1C(F)(F)F`: the “%Inh” value came out at 0% in experiment [1]; 16% in experiment [2]; 35% in experiment [3]; 22% in experiment [4]; 13% in experiment [5]; 8% in experiment [6]. Also, the “%Inh” value was 3% in [7], 28% in [8], 0% in experiment [9] and 0% in [10].

As to `Cc1ccc(NC(=O)Nc2ccc(Cl)c(C(F)(F)F)c2)cc1-c1ccc(C(=O)Nc2ccncc2)cc1` [GSK1398470], the “%Inh” value in experiment [1] stood at 22%; in [2], 0%; in experiment [3] it was 0%; in experiment [4], 2%; in experiment [5] it was 0%; in [6] it was 6%. For the same molecule, the “%Inh” value was determined as 14% in experiment [7], 19% in experiment [8], 97.5% in [9] and 26% in [10].

For the molecule `CC(=O)c1cccc(NC(=O)NC2CCN(c3ccnc(Nc4ccc(F)cc4)n3)C2)c1` (stereo not shown) [GSK1379710], the “%Inh” value in [1] is 0%; in experiment [2], 0%; in experiment [3] it was 0%; in [4], 20%; in experiment [5] it was 8%; in [6] it was 19%. For the same molecule, the “%Inh” value in experiment [7] was determined as 24%; in experiment [8] it was 10%; in [9], 43%; in [10] it was 0%.

As to `O=C(Nc1n[nH]c2nc(-c3ccco3)c(Br)cc12)C1CCN(Cc2ccccc2)C1.O=C(O)[C@H](O)[C@@H](O)C(=O)O` (stereo not shown) [SB-742034], the “%Inh” value in [1] was found to be 12%; in experiment [2], 0%; in experiment [3], 0%; in [4], 8%; in [5] it was 86%; in experiment [6] it was 83%. Moreover, the “%Inh” value in experiment [7] is 76%; in experiment [8], 7%; in experiment [9], 30%; in experiment [10] it was 18%.
